Hits are enriched below; roughly 2.1% of the tested compounds scored in any of these assays.
D2 ag-1: activates the human D2 dopamine receptor; DiscoveRx PathHunter D2 beta-arrestin, luminescence, 90 min; 100% = 57 uM dopamine signal; 360,000 compounds, 0.084% hits; activation, % (no concentration beside the values); P14416; in the data active means activation above about 40%; inconclusive means between about 15% and that limit
Target sequence (P14416 whole entry, looked up): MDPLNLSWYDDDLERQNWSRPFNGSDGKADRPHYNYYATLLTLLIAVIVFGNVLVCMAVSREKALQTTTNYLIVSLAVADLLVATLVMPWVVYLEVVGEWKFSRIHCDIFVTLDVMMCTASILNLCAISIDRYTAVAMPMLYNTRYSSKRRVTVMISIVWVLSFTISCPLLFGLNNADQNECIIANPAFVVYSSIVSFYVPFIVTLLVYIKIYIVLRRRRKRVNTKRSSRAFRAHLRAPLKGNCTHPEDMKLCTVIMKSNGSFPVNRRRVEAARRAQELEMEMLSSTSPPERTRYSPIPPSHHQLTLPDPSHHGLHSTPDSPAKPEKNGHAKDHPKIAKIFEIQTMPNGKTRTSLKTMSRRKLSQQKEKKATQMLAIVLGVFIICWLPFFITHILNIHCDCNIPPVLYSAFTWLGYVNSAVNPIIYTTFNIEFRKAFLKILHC
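Agonist mode: compounds alone added to overnight-plated D2 PathHunter cells for 90 min at 37 C, with 57 uM final dopamine (EC100) defining full response. Beta-arrestin recruitment detected by chemiluminescent reagent, read after 1 h at ambient temperature.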
D2 PAM-1: positive allosteric modulators of human D2 dopamine receptor; 340,000 compounds, 0.34% hits; P14416; AID 485347; HEK293 T-REx D2, calcium flux, EC20 dopamine potentiation; potentiation, % at 10 µM;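 active means potentiation over 3 SD above the plate norm, cut at about 30% in these data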; further: 0% is about no effect
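Primary screen. Calcium kinetics in induced HEK293 T-REx D2 cells: compound pre-addition 180 s, EC20 dopamine, 180 s more.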
D2 PAM-2: potentiates the human D2 dopamine receptor allosterically; potentiation, % (no concentration beside the values); P14416; DiscoveRx D2 beta-arrestin cells, luminescence, 90 min; 100% = 57 uM dopamine signal; AID 624464; 360,000 compounds, 0.23% hits; in the data active means potentiation above about 50%; inconclusive means mostly about 30% to 49%
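PathHunter beta-arrestin assay in DiscoveRx D2 cells. Compounds were added with an EC20 of dopamine (50 nM final) for 90 min at 37 deg C. Luminescence was read 1 h after detection reagent, with 57 uM dopamine as the EC100 control.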
LDHA block: inhibitors of human lactate dehydrogenase A. activity change, % (values are at about 110 or 230 µM). 480,000 compounds, 0.15% hits. P00338. purified LDHA, NADH/diaphorase-resazurin fluorescence; active compounds read low; in the data active means activity change below about -30%; inconclusive means mostly about -25% to -30%;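 further: plate controls were DMSO wells for no effect and wells without enzyme for full effect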
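Enzyme activity of human lactate dehydrogenase 5 (2 nM; 0.06 mM NADH, 0.2 mM pyruvate, 5 min, RT) is measured via a resazurin/diaphorase fluorescence readout of residual NADH.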
D2 antagonist: D2 dopamine receptor (human) antagonism | 340,000 compounds, 2% hits | AID 485344 | inhibition, % at 10 µM | P14416 | HEK293 TREx D2 cells, calcium flux, dopamine EC80; in the data active means inhibition above about 30%; inactive means below that, where a call was filed; further: 0% is about no effect
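Overnight-induced (tetracycline, 30 C) HEK293 T-REx cells carrying force-coupled D2 receive a no-wash calcium dye, then compound, then EC80 dopamine at 180 s; signals are read kinetically throughout.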
D2 ag-2: activates the human D2 dopamine receptor; activation, % at 2 µM; HEK293 T-REx D2 cells, calcium flux agonist mode; 340,000 compounds, 0.53% hits;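 active means activation over 3 SD above normal in the single-dose calcium agonist read, cut at about 30% in these data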; further: 0% is about no effect
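Tetracycline-induced HEK293 Trex cells with D2 receptor force-coupled to calcium signaling, plated overnight at 30 C and loaded with no-wash calcium dye. Calcium flux read kinetically for 180 s after compound addition; responses flag agonists.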
The depositor's hits bear a star.

For CCN(c1ccccc1C)S(=O)(=O)c1cc2c3c(c1)CCN3C(=O)CC2 the results were D2 ag-1 1.1, D2 PAM-1 -3.1, D2 PAM-2 8.9 and LDHA block -2.2.
CCCCC(CC)CNC(=S)Nc1ccc(C(C)CC)cc1 (stereo not given) was read as LDHA block 5.4.
For CCc1ccc(NS(=O)(=O)c2ccc(C)c(C(=O)N3CCOCC3)c2)cc1 the results were D2 ag-1 -3.6, D2 PAM-1 14.7, D2 PAM-2 -0.8, LDHA block -44.1*, D2 antagonist -11.6 and D2 ag-2 0.9.
Cc1ccc(SCC(=O)OCC(=O)NCc2cccs2)cc1C was read as D2 ag-1 -6.3, D2 PAM-1 6.6, D2 PAM-2 -3.9, LDHA block -4.6, D2 antagonist -3.2 and D2 ag-2 0.2.
Cc1ccc(-n2c(N)cc(=O)nc2SCC(=O)N2CCN(c3ccccc3)CC2)cc1C was read as D2 ag-1 -2.3, D2 PAM-1 3.7, D2 PAM-2 -19.6, LDHA block -3.8, D2 antagonist -5.4 and D2 ag-2 3.5.
Screening Cc1cc(C(=O)Nc2ccc(N3CCOCC3)cc2)c2ccccc2n1 returned D2 ag-1 -0.3, D2 PAM-1 11.8, D2 PAM-2 4.1, LDHA block 4.8, D2 antagonist -1.1 and D2 ag-2 0.7.
For Cc1cc(=O)oc2c3c(cc(OCC(=O)NCc4ccco4)c12)OC(C)(C)CC3 the results were D2 ag-1 -3.0, D2 PAM-1 -11.1, D2 PAM-2 -11.0, LDHA block -0.7, D2 antagonist 14.2 and D2 ag-2 -1.5.
For CC(=O)N1CCc2[nH]c3ccc(C)cc3c2C1 the results were D2 ag-1 -1.7, D2 PAM-1 4.1, D2 PAM-2 -6.7, LDHA block -4.0, D2 antagonist 7.1 and D2 ag-2 0.9.
For COC(=O)c1cc(S(=O)(=O)n2nc(C)c(Br)c2C)c(Cl)cc1Cl the results were D2 ag-1 -2.0, D2 PAM-1 4.0, D2 PAM-2 53.5*, LDHA block 0.7, D2 antagonist -10.4 and D2 ag-2 -0.6.
CCCCC(=O)N(C)c1c(CC)nc2c(OCCC)cccn12 was read as D2 ag-1 -2.6, D2 PAM-2 -5.8 and LDHA block -14.9.
For O=C(O)CCCC(=O)Nc1nc(-c2ccc(F)cc2)cs1 the results were D2 ag-1 -1.0, D2 PAM-1 34.5*, D2 PAM-2 -8.6, LDHA block -10.0, D2 antagonist 9.4 and D2 ag-2 -0.5.
CCOC(=O)c1nnn(C(CC)C(=O)Nc2cccc(OC)c2)c1C(=O)OCC (stereo not given) was read as LDHA block -7.5.
CCCSc1ccc([C@@H]2[C@@H]3C(=O)N(C)C(=O)[C@@H]3[C@]3(C(=O)OC)CCCCN23)cc1OC was read as D2 ag-1 -1.5, D2 PAM-1 3.6, D2 PAM-2 -11.1, LDHA block 1.0, D2 antagonist 35.5* and D2 ag-2 1.5.
`Cc1cccc2sc(NC(=O)Cn3cccc3)nc12` gave D2 ag-1 5.5, D2 PAM-1 -6.5, D2 PAM-2 -1.6, LDHA block 3.7, D2 antagonist -2.1 and D2 ag-2 1.0.
`S=C(NCc1ccccc1)N1CCn2cccc2C1c1cccnc1` (stereo not given) gave D2 ag-1 -1.6, D2 PAM-1 11.2, D2 PAM-2 -9.3, LDHA block -4.9, D2 antagonist -0.7 and D2 ag-2 0.0.
`CCCn1c(Nc2ccccc2C)nc2ccccc21` gave D2 ag-1 -0.4, D2 PAM-1 -12.7, D2 PAM-2 -32.7, LDHA block -0.2, D2 antagonist 42.5* and D2 ag-2 -0.2.
CC(=O)N1CCc2cc(Br)cc(S(=O)(=O)NCc3ccc(Cl)cc3)c21 was read as D2 ag-1 3.9, D2 PAM-1 -16.5, D2 PAM-2 -19.8, LDHA block 3.7, D2 antagonist 68.1* and D2 ag-2 -0.7.
`Cc1c(Cl)cccc1S(=O)(=O)Nc1ccc2sc(NC(=O)c3ccccc3)nc2c1` gave LDHA block 17.8.
`CN1CC[n+]2c(CN3C(=O)c4ccccc4C3=O)csc21` gave D2 ag-1 -1.3, D2 PAM-1 3.3, D2 PAM-2 -2.7, LDHA block -23.5, D2 antagonist 45.2* and D2 ag-2 0.5.
COC(=O)/C(C#N)=C\c1cc(Br)c(O)c(OC)c1 was read as LDHA block 4.7.
CNC(=S)N1CCC(c2nc3ccccc3s2)CC1 was read as D2 ag-1 0.5, D2 PAM-1 18.2, D2 PAM-2 -14.3, LDHA block -6.1, D2 antagonist 68.3* and D2 ag-2 -0.9.
Screening O=C(/C=C/c1ccc(-c2ccccc2Cl)o1)c1ccc2ccccc2c1 returned LDHA block 5.4.
Screening COc1cc(C=O)ccc1OCCSc1ccc(C)cc1 returned D2 ag-1 1.1, D2 PAM-1 -1.4, D2 PAM-2 -2.4, LDHA block 3.1, D2 antagonist -4.3 and D2 ag-2 -0.7.
O=C(Cc1c[nH]c2ccccc12)N1CCN(S(=O)(=O)c2cccc(F)c2)CC1 was read as LDHA block -1.0.
`N/C(=N\OC(=O)c1ccc(Br)cc1)c1ccccc1` gave D2 ag-1 6.1, D2 PAM-1 2.3, D2 PAM-2 13.3, LDHA block -8.6, D2 antagonist -6.2 and D2 ag-2 -0.1.
`Cn1c(-c2nonc2NC(=O)c2ccc(C(C)(C)C)cc2)nc2ccccc21` gave D2 PAM-1 2.3, D2 antagonist 44.2* and D2 ag-2 0.7.
For Cc1ccc(C)c(-c2cc(C)ncc2C)c1 the results were LDHA block -30.5*.
`O=c1[nH]c(CN2CCN(Cc3ccccc3)CC2)nc2scc(-c3ccccc3)c12` gave D2 ag-1 -1.6, D2 PAM-1 -23.8, D2 PAM-2 -5.6, LDHA block 0.6, D2 antagonist 68.8* and D2 ag-2 0.3.
O=C(N1CCOCC1)n1cnc2ccccc21 was read as D2 ag-1 -3.4, D2 PAM-1 51.4*, D2 PAM-2 1.9, LDHA block -0.1, D2 antagonist -6.4 and D2 ag-2 -2.1.
Screening COc1ccc2c(c1)c(C(O)CN1CCC(Cc3ccccc3)CC1)c(C)n2C (stereo not given) returned D2 ag-1 -2.5, D2 PAM-1 -25.8, D2 PAM-2 -19.5, LDHA block -2.5, D2 antagonist 50.8* and D2 ag-2 0.3.
`O=C(Nc1cccc(Cl)c1)Nc1nnc([C@H]2C[C@H](O)[C@@H](CO)O2)s1` gave D2 ag-1 -3.4, D2 PAM-2 -0.3 and LDHA block -30.4*.
Oc1ccc(-c2csc(Nc3cccc(O)c3)n2)cc1 was read as LDHA block 10.2.

Bioassay records from PubChem BioAssay.
